According to PubChem BioAssay AID720630 (Broad Institute, 2013):
Inconclusive results are not listed. Active and inactive are the calls of the source. How the calls were made is not given here.

Test: HUVEC apoptotic caspase activation, HRAS target ID – cell-based, multiple timepoints, luminescence, dry powder, mechanism study for HRAS target identification, dose response (AID 720630)
Details: HUVEC apoptosis, caspase-3/7 luminescence; for caspase activation: at 35 µM (top of the series)
[1] = measured here: max caspase activation timepoint 1, at 0.001 µM, test 1, stronger effect = higher value

SMILES	caspase activation	max activity [1] [%]	max activity (measured here: max caspase activation timepoint 2, at 1 µM, test 2, stronger effect = higher value) [%]	max activity (measured here: max caspase activation timepoint 3, at 0.008 µM, test 3, stronger effect = higher value) [%]	max activity (measured here: max caspase activation timepoint 2, at 16 µM, test 2, stronger effect = higher value) [%]	max activity (measured here: max caspase activation timepoint 3, at 4.2 µM, test 3, stronger effect = higher value) [%]
Cc1onc(C(=O)N2CCN(C(c3ccc(Cl)cc3)c3ccc(Cl)cc3)CC2)c1[N+](=O)[O-]	-6.38% (inactive)	-21.9	-18.4	-32.1	–	–
CCC(=O)N(c1ccc(OC)c(Cl)c1)C(C(=O)NCCc1ccccc1)c1cccs1 (stereo not drawn)	8.9% (inactive)	-18.6	–	–	-23.7	-13.9
